# Bioassay records as filed in PubChem.
# Only a selection was taken, and hits are over-represented in it overall.
# IMPase Li cell: IMPase inhibition in cells with lithium potentiation; CHO-M1 cells, IP1 TR-FRET (IP-One), carbachol + lithium; Potency, µM (series often up to 59.4 µM), for inactives: top-dose activity, negative = IMPase inhibition, most hits filed as inhibitors; actives 0.35% (n = 210,000); AID 1457;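 also: IP1 builds up when IMPase is blocked and the TR-FRET signal falls; potency is read from the fitted curve at half-maximal effect; plate controls were basal vehicle for no effect and high inhibitor control for full effect; nearly all actives have a fitted effect of over 50% in size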
#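 IP1 accumulation measured by competitive TR-FRET in lysed CHO-M1 cells after 30 min compound exposure at 37C, with a small lithium addition to potentiate weak responses. Hill-equation AC50 from ratio and donor-channel data.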
# PNC assembly inh: inhibitors of perinucleolar compartment assembly; PC3M PTB-GFP, PNC prevalence imaging, 16 h; stronger effect = lower value; activity change (PNC), negative = inhibition, % at 10 µM; actives 3.1% (n = 140,000); AID 2417;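 active = readout at or below -70, meaning at least 70% loss of cells showing the perinucleolar compartment, a nuclear body marking cancer cells; inconclusive = readout between -30 and a set limit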;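 also: plate controls were DMSO wells for no effect and camptothecin positive control wells for full effect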
#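 Compounds are pinned in duplicate onto adhered PC3M cells stably expressing GFP-tagged PTB and incubated 16 h at 37 C. Cells are then fixed, nuclei stained with Hoechst, and PNC-positive cells counted.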
# IMPase cell inh: membrane-permeable compound that blocks inositol monophosphatase; inhibition (IP1 accumulation), % at 46.1 µM; P97697; 120,000 tested, under 10 active; CHO-M1 cells, IP1 accumulation, HTRF TR-FRET ratio; active = well fitted curve in the direction sought with a large enough effect in the signal ratio, not every such curve was filed as active; inconclusive = small, poorly fitted or top-dose-only effect, or a change in a side signal; inactive = no such curve, though single readings can be large or run the other way; the % refers to the signal ratio;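 also: cells stimulated with carbachol in lithium chloride buffer; plate controls were DMSO basal wells for no effect and reference inhibitor wells for full effect; higher means more IMPase inhibition seen as more IP1 and lower FRET ratio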
# Target sequence (P97697 whole entry, looked up): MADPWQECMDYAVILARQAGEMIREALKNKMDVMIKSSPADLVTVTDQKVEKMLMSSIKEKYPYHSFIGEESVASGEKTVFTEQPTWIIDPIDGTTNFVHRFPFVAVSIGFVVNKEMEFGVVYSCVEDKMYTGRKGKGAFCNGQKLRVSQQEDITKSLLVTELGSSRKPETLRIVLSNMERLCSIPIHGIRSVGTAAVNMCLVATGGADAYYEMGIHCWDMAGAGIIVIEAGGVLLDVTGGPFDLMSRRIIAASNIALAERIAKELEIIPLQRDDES
#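 Elevated IP1 in lysates lowers TR-FRET signal (665/620 ratio and 620 channel reported). Cells were CHO-M1, given carbachol (50 uM as added) plus 50mM LiCl, pH 7.4, 30 min, 37C; compounds titrated up to 46 uM; AC50 by Hill equation.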
# 12-hLO inh: blocks human 12-lipoxygenase activity; P18054; purified 12-hLO, xylenol orange hydroperoxide absorbance; Potency, µM (series often up to 57.1 µM), for the others: at the top dose activity change, negative = inhibition, most hits filed as inhibitors; actives 0.12% (n = 150,000); also: potency is read from the fitted curve at half-maximal effect; nearly all actives have a fitted effect of over 55% in size
#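 Hydroperoxide formation by human 12-lipoxygenase from 40 uM arachidonic acid was followed colorimetrically via ferric-xylenol orange complex, using the 573/405 nm absorbance ratio. Enzyme concentration was 150 nM, with 30 min reaction at room temperature.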
# * = called active by the depositor; ? = inconclusive; . = no result shown; [ ] = dose if it differs, or a comment. Unless noted, calls follow the shape of the dose curve; as a rule, active = well fitted curve in the direction sought with a large enough effect; inconclusive = small, poorly fitted or top-dose-only effect, or another doubt; inactive = no such curve, though single readings can be large; an effect the other way counts as inactive or inconclusive. Unless noted, % is scaled to controls: 0 for no effect and ±100 for the full control effect.
SMILES,IMPase Li cell,PNC assembly inh,IMPase cell inh,12-hLO inh
CCn1nc(C(=O)NNC(=O)COc2ccccc2C)c2ccccc2c1=O,-3%,-113*,.,-1%
O=S(=O)(Nc1ccc(Cl)cc1Cl)c1cc(Cl)ccc1Cl,.,.,.,-8%
CCCCP(=O)(CCCC)CCP(=O)(c1ccccc1)c1ccccc1,.,18,-1,2%
CCOc1ccccc1N(CC(=O)OC)S(C)(=O)=O,-3%[38.3 µM],-106*,-1,2%
Cc1cccc(Oc2ncnc3oc(-c4ccccc4)cc23)c1C,16%,7,1,-2%
NNC(=O)c1ccc[n+](CCc2ccccc2)c1,6%,.,.,3%[11.4 µM]
N#Cc1c(-c2ccccc2Cl)cc(-c2ccccc2)[nH]c1=S,-18%,.,.,.
COc1ccc2oc(=N)c(C(=O)Nc3ccccc3)cc2c1,8%[38.3 µM],-83*,-7,-1%
Cc1ccc2oc(-c3cccc(NC(=O)c4ccc(Br)o4)c3C)nc2c1,20%[38.3 µM],?,1,1%
Cc1c(C(=O)OCC2CCCO2)[nH]c2c1C(=O)CC(c1ccco1)C2 (stereo unspecified),16%[38.3 µM],39,0,-16%
CC(C)c1ccccc1NC(=O)c1ccco1,-6%[38.3 µM],-96*,-1,-12%
Cc1sccc1/C=N/NC(=O)c1cccc2ccccc12,-5%,-104*,.,-4%
COc1cccc(N2CCN(C(=O)C3CCC(CNS(=O)(=O)c4ccc(Br)s4)CC3)CC2)c1 (stereo unspecified),.,.,15,.
CC1CCN(c2nncc3ccccc23)CC1,-7%[38.3 µM],-93*,?,-4%
COc1ccc(-c2c(C)nn3c(N)c(C#N)cnc23)cc1OC,10%,.,.,.
CC(=O)c1cnc2ncnn2c1C,3%,-113*,.,-3%
OC(COCC(F)(F)C(F)(F)C(F)(F)C(F)F)Cn1c2ccc(Cl)cc2c2cc(Cl)ccc21 (stereo unspecified),13%,-15,-8,-1%
CC(NC(=O)CCn1nc(-c2ccc(Cl)cc2)ccc1=O)c1ccccc1 (stereo unspecified),-7%,.,.,.
CC(=O)Oc1ccc2c(=O)c(-c3ccccc3)c(C)oc2c1,2%,.,.,.
C/C(=N\NC(=O)c1csc2ccccc12)c1ccc(O)cc1,27%[38.3 µM],?,3,2%
N=c1oc2ccc3ccccc3c2cc1-c1nnc2n1CCCCC2,-21%[38.3 µM],-114*,-2,4%
Nc1nc(NC(=O)c2ccco2)nn1-c1ccccc1,-6%[38.3 µM],-90*,-4,-4%
O=C(CN1CCN(c2ccccc2F)CC1)NC(=O)NCc1ccco1,-17%,.,.,.
CCn1c(=S)ccc2ccc(OC)cc21,?,23,?,-4%
Cc1ccc(NC(=O)/C=C/c2ccco2)nc1,3%,-100*,4,-2%
SMILES,IMPase Li cell,PNC assembly inh,IMPase cell inh,12-hLO inh
COc1cc2c(cc1OC)C1N(CC2)C(=O)CCC12C(=O)CCCC2=O (stereo unspecified),-2%,.,.,.
CC(C)Cn1c(Br)nc2c1c(=O)n(CCC#N)c(=O)n2C,10%[38.3 µM],-123*,1,-5%
C=CC1=C2C=C(C3CC3)N(Cc3ccccc3)C=C2C(=O)C(C)(OC(=O)c2ccco2)C1=O (stereo unspecified),2%,.,.,2%[11.4 µM]
CCOC(=O)c1sc(-c2ccc(OC)cc2)cc1NC(C)=O,11µM*,55,.,3%
CCCCNc1nc(C)nc2c1nc(-c1ccccc1)n2CCN1CCCC1,1%,.,.,1%
O=S(=O)(c1ccccc1)N1CCN(c2nc3ccccc3s2)CC1,11µM*,?,0,5%
CCn1ccc2cc(OC)ccc2c1=S,11µM*,17,?,-11%
CCCCOc1ccc(-c2c(C(=O)Nc3ccccc3)c(C)[nH]c(=S)c2C#N)cc1,8.9µM*,.,.,.
O=C(O)c1ccccc1Sc1ncnc2sc3c(c12)CCC3,8.9µM*,.,.,.
O=C(NC1CCN(Cc2ccccc2)CC1)c1ccc(-n2c(=O)c(=O)[nH]c3ccccc32)cc1,.,.,.,-6%
COc1ccc(CN(C(=O)c2cnccn2)C(C(=O)NC(C)(C)C)c2cc(OC)c(OC)c(OC)c2)cc1 (stereo unspecified),-1%,-95*,.,-6%
O=C(Cc1ccccc1)Nc1ccccc1C(=O)Nc1ccccc1,17%,-120*,.,-2%
O=C(Cc1ccccc1)N1CCN=C1SCc1ccc([N+](=O)[O-])cc1,.,-90*,-1,-2%
COCCNC(=O)CN(C(=O)Cn1nnc2ccccc21)c1ccc(C)c(F)c1,14%,-119*,-5,1%
O=c1c2ccccc2nc(SCc2nc3ccccc3s2)n1Cc1ccco1,2%[38.3 µM],-85*,5,-4%
CCOC(=O)C1=C(NC(=S)NC(=O)c2ccccc2)c2ccccc2CC1(C)CC (stereo unspecified),8%,?,.,?
CCCCOCCOCCSC#N,16%,.,.,-4%
CN(C)S(=O)(=O)c1cccc(-c2cn3cc(Cl)ccc3n2)c1,5%[38.3 µM],-83*,-5,-2%
O=C(O)[C@@H]1[C@@H]2C[C@@H]3[C@@H](OC(=O)[C@@H]31)[C@H]2Br,6%,.,.,4%[11.4 µM]
O=C(CN1C(=O)CCS(=O)(=O)c2ccccc21)Nc1ccc2c(c1)OCCO2,0%,-100*,1,-4%
CCOC(=O)N1N=C(CC)CC1(O)C(F)(F)F (stereo unspecified),9%,-86*,10,-1%
O=C(O)CSc1c(-c2ccccc2)[nH]c2ccccc12,-2%,-85*,.,-2%
O=C(/C=C/c1cccs1)Nc1ccc(Br)cn1,-3%,?,5,2%
N#Cc1cc([N+](=O)[O-])ccc1NC(=O)COC(=O)CCC1CCCCC1,13%,.,.,.
Nc1nc(SCC(=O)N2CCc3ccccc32)[nH]c(=O)c1-c1ccccc1,16%[38.3 µM],-107*,14,3%
SMILES,IMPase Li cell,PNC assembly inh,IMPase cell inh,12-hLO inh
COC(=O)c1cc(NC(=O)c2cc(C)oc2C)cc(C(=O)OC)c1,11%,-100*,-5,0%
BrC(/C=N/Nc1nc(N2CCOCC2)nc(N2CCOCC2)n1)=C/c1ccccc1,14%[38.3 µM],-96*,5,2%
Cc1ccc(CNC(=O)COc2ccc(C(=O)c3ccc(F)cc3)cc2)cc1,1%,-20,-6,-2%
COc1ccccc1C(=O)COC(=O)c1ccc(N(C)C)cc1,12%,.,.,.
CCN(CC)CCCC(C)n1c(-c2ccccc2)nc2c(NCc3ccccc3)nc(C)nc21 (stereo unspecified),12%,.,.,0%
COc1ccc(Oc2nccc(-c3ccc(F)cc3)c2C#N)cc1,28µM*,-15,?,-4%
O=C1C=CC(O)(c2cc(=O)c3c(O)cc(O)cc3o2)C=C1,7%,-119*,.,-4%
COC(=O)C1=C(C)OC(N)=C(C#N)C1c1ccc(OC)c(CSc2ccccn2)c1 (stereo unspecified),27%[38.3 µM],-87*,16[1.84 µM],-4%
CCNC(=S)NNC(=O)c1cccnc1,4%,-7,22,6%
